Inconclusive results are not listed. Active and inactive are the calls of the source. The calls were made as follows: active = hit-call score of the fitted dose curve at least 0.9, where 1 is the maximum; inconclusive = response in the unintended direction; inactive = score below 0.9.
The molecules below were run against rat Adenosine Transporter (Adot), Slc29a1 (gene 63997) (UniProt O54698) (assay: NVS_TR_rAdoT: NovaScreen (NVS) Transporter Assay for rat Adenosine Transporter (Adot)).
Sequence of rat Adenosine Transporter (Adot), Slc29a1 (gene 63997) (O54698 whole entry, looked up): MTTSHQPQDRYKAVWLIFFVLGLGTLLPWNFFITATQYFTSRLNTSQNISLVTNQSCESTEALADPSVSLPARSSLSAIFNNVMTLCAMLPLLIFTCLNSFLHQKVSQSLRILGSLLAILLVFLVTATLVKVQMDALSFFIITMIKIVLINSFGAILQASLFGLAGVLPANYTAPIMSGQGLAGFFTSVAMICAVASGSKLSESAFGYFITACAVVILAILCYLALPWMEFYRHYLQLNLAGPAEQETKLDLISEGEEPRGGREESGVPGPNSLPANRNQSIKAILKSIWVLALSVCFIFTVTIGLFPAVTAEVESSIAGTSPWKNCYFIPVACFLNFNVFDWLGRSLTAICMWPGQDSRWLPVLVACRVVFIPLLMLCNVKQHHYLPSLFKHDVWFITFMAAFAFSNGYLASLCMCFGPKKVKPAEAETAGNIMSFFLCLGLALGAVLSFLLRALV
Experimental: NVS_TR_rAdoT is a biochemical, single-readout assay that uses extracted gene-proteins from Rat forebrain membranes in a tissue-based cell-free assay. Measurements were taken 1 hour after chemical dosing in a 48-well plate.NVS_TR_rAdoT is one of one assay component(s) measured or calculated from the NVS_TR_rAdoT assay. It is designed to make measurements of radioligand binding, a form of binding reporter, as detected with scintillation counting signals by Filter-based radiodetection technology.Data from the assay component NVS_TR_rAdoT was analyzed into 1 assay endpoint. This assay endpoint, NVS_TR_rAdoT, was analyzed in the positive analysis fitting direction relative to DMSO as the negative control and baseline of activity. Using a type of binding reporter, loss-of-signal activity can be used to understand changes in the binding as they relate to the gene Slc29a1. Furthermore, this assay endpoint can be referred to as a primary readout, because the performed assay has only produced 1 assay endpoint. To generalize the intended target to other relatable targets, this assay endpoint is annotated to the transporter intended target family, where the subfamily is nucleoside transporter.
Binding assays used specific radioligands (tritiated, iodinated) with non-radioactive competitive displacement ligands in agonist or antagonist protocols (as indicated) and various reference compounds and inhibitors to titrate specific binding to receptors and transporters. Most enzyme assays (CYPs, kinases, phosphatases, proteases, HDACs) used recombinant protein and specific substrates (fluorescence mostly, some colorimetric and radioactive) and inhibitors, followed by a biochemical separation of substrate and product. All assays for the biochemical HTS were initially run in duplicate at a single concentration (10 uM for CYP450 assays and 25 uM for all others). Assay-chemical combinations meeting a pre-defined threshold (e.g., 30% inhibition and other criteria defined below) were then run in singleton concentration-response format with maximum concentration of 20 uM for CYPs and 50 uM for all others. Each assay was run with positive and negative controls, and concurrent controls on every plate. The follow-up (secondary) screen tested active chemical-pairs in concentration series, as well as a few additional assays not tested in the primary screen, some selected negative inactives, and several cases re-run in the concentration series for confirmatory purposes.
For `S=C1NCCN1`, the outcome was “inactive”. With `CC[C@H]1OC(=O)[C@H](C)[C@@H](O[C@H]2C[C@@](C)(OC)[C@@H](O)[C@H](C)O2)[C@H](C)[C@@H](O[C@@H]2O[C@H](C)C[C@H](N(C)C)[C@H]2O)[C@](C)(O)C[C@@H](C)C(=O)[C@H](C)[C@@H](O)[C@]1(C)O` the AC50 was 6.47 µM (active). `CCOP(=S)(Oc1ccc([N+](=O)[O-])cc1)c1ccccc1` (configuration not stated) was tested, and the outcome was “inactive”. In the case of `O=C(O)C(F)(F)C(F)(F)C(F)(F)C(F)(F)C(F)(F)C(F)(F)C(F)(F)F`, the outcome is reported as “inactive”. For `Cn1c(=O)c2c(ncn2C)n(C)c1=O`, the outcome was “inactive”. With `COc1ccc2cc(S(=O)(=O)N[C@H](CC(=O)N[C@H](Cc3ccc(CN4[C@H](C)CCC[C@@H]4C)cc3)C(=O)N(C)C(C)C)c3ccc4c(c3)OCO4)ccc2c1` the AC50 was 7.85 µM (active). For `CCCCC(CC)COC(=O)c1ccc(C(=O)OCC(CC)CCCC)c(C(=O)OCC(CC)CCCC)c1` (configuration not stated), the outcome was “inactive”. `Oc1ccc(Cl)cc1Cl` was tested, and the outcome was “inactive”. With `S=C(S)NCCNC(=S)S.[Mn+2].[S-]C([S-])=NCCN=C([S-])[S-].[Zn+2]` the outcome was “inactive”. In the case of `Cc1oc(-c2ccccc2)nc1CCOc1cccc2c1ccn2CCC(=O)O`, the outcome is reported as “inactive”. In the case of `COc1cc2c(c(OC)c1OC)-c1ccc(OC)c(=O)cc1[C@@H](NC(C)=O)CC2`, the outcome is reported as “inactive”. With `O=S(=O)(O)C(F)(F)C(F)(F)C(F)(F)C(F)(F)C(F)(F)C(F)(F)C(F)(F)C(F)(F)F` the outcome was “inactive”.
